The results in this text go back to PubChem BioAssay (NCI).

Some test systems named below: SK-MEL-2 melanoma; EKVX NSCLC; SN12C renal; UO-31 renal; TK-10 renal; ACHN renal; CAKI-1 renal; A498 renal; CCRF-CEM leukemia; MOLT-4 leukemia.
What all share (test): NCI-60 one-dose screen, 48 h (100 = growth as untreated, 0 = no growth, -100 = all killed)
Common to all, as to conditions: 10 µM unless noted

This is part of a sample that, as a whole, favours compounds with a hit. Of some 83,000 tested, about 20% had one in any assay.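 Percent growth is the endpoint: 0 to 100 indicates growth inhibition (40 means 60% inhibition), 0 means no net growth, and negative values indicate cell death.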 Values without a mark were called inactive. The source made the active and inactive calls. Rule for the calls: active = growth percent below 10; inactive = the rest.

Take `CS(CCCCN=C=S)=NC(=O)c1c(F)c(F)c(F)c(F)c1F` (stereo not given): the growth is 94.2% with SK-MEL-2 melanoma; 97.8% in the experiment on EKVX NSCLC; 61.1% in the experiment on SN12C renal; 59.6% with UO-31 renal; 66.6% in the experiment on TK-10 renal; 52.4% in the experiment with ACHN renal. Also, the growth in the experiment with CAKI-1 renal is 71.3%; with A498 renal it was 112%; in the experiment on CCRF-CEM leukemia, 36.8%; in the experiment on MOLT-4 leukemia, 66.2%.
With `Brc1cccc(-c2cc(-c3ccc4c(c3)OCCO4)[nH]n2)c1`, the growth with SK-MEL-2 melanoma was 35.8% [25 µM]; in the experiment on EKVX NSCLC, 20.3% [25 µM]; in the experiment on SN12C renal, 33.7% [25 µM]; in the experiment with UO-31 renal, 35% [25 µM]; in the experiment on TK-10 renal it was 59% [25 µM]; with ACHN renal, 41.4% [25 µM]. Besides, the growth in the experiment with CAKI-1 renal is 25.7% [25 µM]; with A498 renal, 7.77% [25 µM] (active); with CCRF-CEM leukemia, 19.5% [25 µM]; in the experiment with MOLT-4 leukemia it was 50.4% [25 µM].
In the case of `CC(=O)CC(C)(C)c1ccc(Cl)cc1`, the growth was 108% in the experiment with SK-MEL-2 melanoma; 101% in the experiment on EKVX NSCLC; 97.7% in the experiment with SN12C renal; 85.5% in the experiment on UO-31 renal; 114% with TK-10 renal; 102% in the experiment on ACHN renal. Also, the growth in the experiment on CAKI-1 renal is 90.2%; with A498 renal, 108%; in the experiment with CCRF-CEM leukemia, 101%; in the experiment with MOLT-4 leukemia, 100%.
On to `O=C1CCc2c(sc3[nH]c(=S)n(Cc4ccccc4)c(=O)c23)C1`, for which the growth was -15.4% (active) with SK-MEL-2 melanoma; 13.9% in the experiment with EKVX NSCLC; 7.15% (active) with SN12C renal; -4.69% (active) in the experiment with UO-31 renal; 29.6% in the experiment with TK-10 renal; 21.8% in the experiment on ACHN renal. Moreover, the growth is 24.1% in the experiment with CAKI-1 renal, 57.6% in the experiment on A498 renal, 4.68% (active) in the experiment with CCRF-CEM leukemia and 28.8% with MOLT-4 leukemia.
Regarding `COCCOc1ccc(-c2nc3ccc(-c4nc5ccc(N6CCN(C)CC6)cc5[nH]4)cc3[nH]2)cc1`, the growth was -76.2% (active) in the experiment on SK-MEL-2 melanoma; 67.9% in the experiment with EKVX NSCLC; 18.8% in the experiment with SN12C renal; 79.2% in the experiment with UO-31 renal; 66.4% in the experiment on TK-10 renal; 80.8% in the experiment with ACHN renal. The growth is 68.6% in the experiment with CAKI-1 renal, -37.8% (active) in the experiment on A498 renal, -2.49% (active) with CCRF-CEM leukemia and 0.928% (active) in the experiment with MOLT-4 leukemia.
Consider `Cc1cc(-c2nc3ccccc3s2)ccc1NC(=O)COc1ccc(Cl)cc1`, for which the growth in the experiment on SK-MEL-2 melanoma is 104%; in the experiment on EKVX NSCLC it was 78.9%; in the experiment with SN12C renal, 88.3%; in the experiment with UO-31 renal, 69%; in the experiment with TK-10 renal, 53.7%; in the experiment with ACHN renal it was 95.5%. The growth in the experiment on CAKI-1 renal was 84.5%; with A498 renal, 106%; in the experiment with CCRF-CEM leukemia, 106%; with MOLT-4 leukemia, 94.5%.
Consider `COc1cnc2c(c1)C(=O)c1c-2n(CCCN2CCN(C)CC2)c(=O)c2cc([N+](=O)[O-])ccc12`, for which the growth was -14.2% (active) in the experiment with SK-MEL-2 melanoma; -43.8% (active) with EKVX NSCLC; -57.7% (active) in the experiment on SN12C renal; -86.6% (active) with UO-31 renal; -89.7% (active) in the experiment on TK-10 renal; -94.5% (active) in the experiment with ACHN renal. In addition, the growth was -91.4% (active) in the experiment with CAKI-1 renal, -95.9% (active) with A498 renal, -27.3% (active) in the experiment with CCRF-CEM leukemia and -23.2% (active) with MOLT-4 leukemia.
Take `O=C1C=CC(=O)N1c1ccc(Cc2ccc(N3C(=O)C=CC3=O)cc2)cc1`: the growth in the experiment on SK-MEL-2 melanoma was 112%; with EKVX NSCLC it was 109%; with SN12C renal, 96.1%; in the experiment with UO-31 renal it was 81.9%; with TK-10 renal, 92.4%; with ACHN renal, 94.1%. For the same compound, the growth in the experiment on CAKI-1 renal is 65.7%; with A498 renal, 91.2%; in the experiment with CCRF-CEM leukemia, 89.5%; in the experiment on MOLT-4 leukemia, 21.8%.
Regarding `C[C@]12C[C@@H](c3ccoc3)OC(=O)[C@@H]1CC[C@]1(C)[C@@H]2CC[C@@H](O)[C@]1(C)O`, the growth with SK-MEL-2 melanoma was 74.7%; in the experiment on EKVX NSCLC, 57.5%; in the experiment on SN12C renal, 64.1%; in the experiment with UO-31 renal it was 75.5%; in the experiment on TK-10 renal it was 65%; in the experiment on ACHN renal, 76.1%. Further, the growth with CAKI-1 renal was 88.2%; with A498 renal it was 19.8%; in the experiment on CCRF-CEM leukemia, 69.3%; in the experiment on MOLT-4 leukemia, 67.3%.
As to `O=c1c(/C=C/c2ccco2)nnc(SCCN2CCOCC2)n1/N=C/c1ccc([N+](=O)[O-])cc1`, the growth in the experiment on SK-MEL-2 melanoma is 106%; in the experiment on EKVX NSCLC, 81.6%; with SN12C renal, 102%; in the experiment on UO-31 renal, 71.3%; in the experiment with TK-10 renal, 154%; in the experiment with ACHN renal, 99.7%. Also, the growth with CAKI-1 renal is 106%; in the experiment on A498 renal, 103%; in the experiment on CCRF-CEM leukemia it was -20.4% (active); in the experiment with MOLT-4 leukemia it was 81.2%.
For `C=C1CC[C@@H]2[C@](C)(COC(C)=O)[C@H](OC(C)=O)CC[C@@]2(C)[C@@H]1CC(Nc1ccc(S(=O)(=O)Nc2ccc(Cl)nn2)cc1)C1=CCOC1=O` (stereo not given in full), the growth in the experiment with SK-MEL-2 melanoma is 58.3%; in the experiment with EKVX NSCLC it was 87.3%; with SN12C renal, -27.6% (active); in the experiment with UO-31 renal, 18.4%; in the experiment on TK-10 renal, 69.8%; in the experiment on ACHN renal, 16.1%. Also, the growth is 31.8% in the experiment with CAKI-1 renal, 89% in the experiment on A498 renal, -10.3% (active) with CCRF-CEM leukemia and 0.401% (active) in the experiment with MOLT-4 leukemia.
As to `CCC(=O)Oc1ccc(/C(=C(\C)c2ccccc2)c2ccc(OCCN(CC)CC)cc2)cc1`, the growth in the experiment with SK-MEL-2 melanoma was 108%; in the experiment with EKVX NSCLC, 103%; in the experiment on SN12C renal, 84.5%; in the experiment on UO-31 renal, 63.3%; in the experiment on TK-10 renal it was 87.4%; in the experiment with ACHN renal it was 94.8%. Further, the growth in the experiment on CAKI-1 renal is 100%; in the experiment on A498 renal it was 99.9%; in the experiment on CCRF-CEM leukemia it was 77.8%; in the experiment on MOLT-4 leukemia it was 66.4%.
Turning to `CCOC(=O)/C=C/C(=O)[C@H](CC(C)C)NC(=O)[C@H](Cc1ccccc1)NC(=O)OCc1ccccc1`, the growth in the experiment on SK-MEL-2 melanoma was 99.8%; in the experiment on EKVX NSCLC, 100%; in the experiment with SN12C renal, 57.2%; in the experiment on UO-31 renal it was 44.7%; in the experiment with TK-10 renal, 50.1%; in the experiment with ACHN renal it was 47.5%. Also, the growth in the experiment with CAKI-1 renal was 74.8%; in the experiment with A498 renal, 77.6%; in the experiment with CCRF-CEM leukemia it was -18.5% (active); in the experiment with MOLT-4 leukemia, 0.254% (active).
